Reference: PubChem BioAssay (NCATS)
A number with no mark means an inactive call. Inconclusive results are not listed. Calls of active or inactive are those of the source. Unless noted, calls come from the whole dose curve; as a rule, active = well fitted curve in either direction with a large enough effect (not every such curve was filed as active); inconclusive = small, poorly fitted or top-dose-only effect, or another doubt; inactive = flat fitted curve, though single readings scatter.

Assays:
[1] = target: Lysosomal acid glucosylceramidase (Homo sapiens) (UniProt P04062); assay: Glucocerebrosidase-p2 (AID 348; in the data active = potency below about 10 µM; note: potency is the fitted concentration of half-maximal effect); conditions: purified GBA, blue fluorogenic substrate, 40 min
Procedure, shortened: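 Normal human glucocerebrosidase (0.2 nM) with blue fluorogenic substrate (80 uM final) in citrate/phosphate pH 5.9 with 10mM sodium taurocholate, 0.01% tween-20; 40 min RT, NaOH/glycine stop; fluorescence Ex 365/Em 440; AC50 from a titration from 0.6 nM upwards.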

[2] = AP1 Signaling Pathway (AID 357); conditions: ME-180 AP-1-bla reporter, EGF-induced, beta-lactamase ratio, 5 h; at 7.69 µM (top of the series) unless noted;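 note: ME-180 reporter cells stimulated with EGF at its EC50 level; % is set by controls: 0 for no effect and ±100 for the full control effect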
Procedure, shortened: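 A ratiometric CCF4 readout (405 nm excitation; 460 and 530 nm emission) quantified AP-1-driven beta-lactamase in ME-180 cells after 5 h with compound and EC50 EGF; AC50 values were derived for activators and inhibitors.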

[3] = target: Cytochrome P450 1A2 (Homo sapiens) (UniProt P05177); assay: p450-cyp1a2 (AID 410; calls by dose curve; note: potency is the fitted concentration of half-maximal effect;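 for activity change, negative = inhibition: -100% = full effect of reference inhibitor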); conditions: recombinant CYP1A2, luciferin-ME demethylation, luminescence; series mostly up to 11.4 µM
Procedure, shortened: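 Read-out is luminescence from luciferin produced by CYP1A2 demethylation of Luciferin-ME (100uM, at Km). Detection reagent stopped the 60 min NADPH-dependent reaction; signals were normalized to 57 uM furafylline.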

[4] = NFAT Signaling Pathway (AID 444); conditions: Jurkat NFAT-bla M1, carbachol, beta-lactamase ratio, 5 h; at 7.69 µM (top of the series) unless noted;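 note: carbachol stimulus at about its EC50 of 1 µM final; % is set by controls: 0 for no effect and ±100 for the full control effect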
Procedure, shortened: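 Jurkat cells with NFAT-driven β-lactamase reporter and co-expressed M1 receptor, stimulated with carbachol (final 1 uM, ~EC50), compound titration, 5 h at 37 °C. CCF4 loaded 1 h at RT; 460/530 nm ratio gave %activity and AC50.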

[5] = Stat Signaling Pathway (AID 446); conditions: ME-180 (cervical carcinoma) SIE beta-lactamase reporter, IL-6 stimulated, 5 h; at 7.69 µM (top of the series) unless noted;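 note: ME-180 cervical cancer cells given 40 pM IL-6 alongside compound; SIE-controlled beta-lactamase reporter measured as 460/530 nm FRET emission ratio; % is set by controls: 0 for no effect and ±100 for the full control effect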
Procedure, shortened: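 Emission at 460 and 530 nm (excitation 405 nm) reports SIE-controlled beta-lactamase in ME-180 cells. Cells received compound with 40 pM IL-6 for 5 hrs at 37 C; data scaled between 300 pM IL-6 and 125 nM JAK-inhibitor controls.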

[6] = target: Glucocorticoid receptor (Homo sapiens) (UniProt P04150); assay: GR-GFP Redistribution (AID 450;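 active = compounds whose dose series gives a full or clear partial fitted curve of increased nuclear translocation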; note: potency is the fitted concentration of half-maximal effect); conditions: U2OS GR-GFP nuclear translocation, laser cytometry, 2 h
[7] = target: Glucocorticoid receptor (Homo sapiens) (UniProt P04150); assay: GR-EFC Redistribution (AID 451; calls by dose curve; note: potency is the fitted concentration of half-maximal effect); conditions: CHO-K1 GR-EFC translocation, beta-gal luminescence, 2 h
Procedure, shortened: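 CHO-K1 cells expressing nuclear EA and GR-ED fragments of b-gal; compounds titrated up to 46 uM final, 2 h at 37 C. GR nuclear translocation read as complemented b-gal luminescence after 1 h RT detection.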

[8] = target: Mitogen-activated protein kinase 10 (Mus musculus) (UniProt Q61831); assay: JNK3 AlphaScreen Assay (AID 530); conditions: JNK3 lysate, c-Jun phosphorylation; series mostly up to 11.4 µM;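 note: kinase came from lysate of stimulated human HepG2 cells; signal reports phosphorylation of biotinylated GST-cJun 1-79 at Ser73 with 10 µM ATP; % is set by controls: 0 for no effect and ±100 for the full control effect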
Procedure, shortened: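 HepG2 lysate (IL-1b/TNFa pre-activated) + biotin-GST-cJun 1-79 + anti-pSer73 cJun; cpd titration, 15 min RT; ATP 10 uM start; Tris pH 7.6, MgCl2, DTT, vanadate; beads in EDTA buffer; AlphaScreen.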

[9] = target: 3',5'-cyclic-AMP phosphodiesterase 4B (Homo sapiens) (UniProt Q07343); assay: qHTS Assay for Inhibitors of PDE-IV (AID 607; active = well fitted activation curve with a large enough effect in the main read-out, with a control signal flat, not every such curve was filed as active; note: % of control where 0% means no effect); conditions: HEK293 ACTOne CNG channel cells, membrane potential fluorescence; series mostly up to 22.9 µM
Procedure, shortened: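 The readout is membrane depolarisation from a cAMP-sensing CNG channel, detected with a potential dye at ex 535/em 590. Cells were HEK293-derived (endogenous PDE-IV) at 1000 cells/well, titrated up to 22.9 uM final.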

Glucocorticoid receptor (Homo sapiens), sequence (P04150 whole entry, looked up, the tested form may be a part): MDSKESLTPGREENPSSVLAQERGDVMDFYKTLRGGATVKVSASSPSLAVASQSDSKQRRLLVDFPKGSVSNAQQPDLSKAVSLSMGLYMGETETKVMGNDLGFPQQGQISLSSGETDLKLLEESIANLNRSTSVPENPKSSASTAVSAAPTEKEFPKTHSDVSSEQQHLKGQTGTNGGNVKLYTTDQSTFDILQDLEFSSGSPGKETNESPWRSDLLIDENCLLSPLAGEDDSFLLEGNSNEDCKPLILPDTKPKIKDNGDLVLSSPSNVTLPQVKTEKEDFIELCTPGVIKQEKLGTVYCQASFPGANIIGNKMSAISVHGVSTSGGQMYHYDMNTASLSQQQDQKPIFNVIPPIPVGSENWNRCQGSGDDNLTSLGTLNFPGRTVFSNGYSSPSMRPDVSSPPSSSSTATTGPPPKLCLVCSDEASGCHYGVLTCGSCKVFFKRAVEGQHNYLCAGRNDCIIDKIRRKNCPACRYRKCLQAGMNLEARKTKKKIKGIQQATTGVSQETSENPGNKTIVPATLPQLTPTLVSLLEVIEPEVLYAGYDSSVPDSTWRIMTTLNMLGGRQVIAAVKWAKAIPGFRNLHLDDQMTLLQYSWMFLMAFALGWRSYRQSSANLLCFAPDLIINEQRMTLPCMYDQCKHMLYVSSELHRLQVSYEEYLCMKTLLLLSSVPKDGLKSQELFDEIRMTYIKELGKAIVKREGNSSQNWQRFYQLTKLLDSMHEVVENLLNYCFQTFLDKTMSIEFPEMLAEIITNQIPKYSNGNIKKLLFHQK
Lysosomal acid glucosylceramidase (Homo sapiens), sequence (P04062 whole entry, looked up): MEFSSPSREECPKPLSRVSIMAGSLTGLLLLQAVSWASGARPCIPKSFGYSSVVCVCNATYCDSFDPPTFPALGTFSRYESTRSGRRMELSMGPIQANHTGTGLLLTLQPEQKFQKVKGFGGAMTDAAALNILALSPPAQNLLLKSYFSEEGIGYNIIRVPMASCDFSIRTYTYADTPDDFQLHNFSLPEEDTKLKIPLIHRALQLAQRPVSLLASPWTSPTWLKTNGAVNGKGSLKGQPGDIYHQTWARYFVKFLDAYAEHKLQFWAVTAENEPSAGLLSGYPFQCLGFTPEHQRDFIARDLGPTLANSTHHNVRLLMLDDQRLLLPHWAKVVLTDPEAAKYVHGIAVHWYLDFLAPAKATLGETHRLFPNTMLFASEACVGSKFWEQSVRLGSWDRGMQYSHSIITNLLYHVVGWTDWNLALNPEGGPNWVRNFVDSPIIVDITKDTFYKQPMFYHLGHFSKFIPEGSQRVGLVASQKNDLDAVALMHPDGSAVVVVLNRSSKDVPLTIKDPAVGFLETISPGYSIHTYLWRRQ
Cytochrome P450 1A2 (Homo sapiens), sequence (P05177 whole entry, looked up): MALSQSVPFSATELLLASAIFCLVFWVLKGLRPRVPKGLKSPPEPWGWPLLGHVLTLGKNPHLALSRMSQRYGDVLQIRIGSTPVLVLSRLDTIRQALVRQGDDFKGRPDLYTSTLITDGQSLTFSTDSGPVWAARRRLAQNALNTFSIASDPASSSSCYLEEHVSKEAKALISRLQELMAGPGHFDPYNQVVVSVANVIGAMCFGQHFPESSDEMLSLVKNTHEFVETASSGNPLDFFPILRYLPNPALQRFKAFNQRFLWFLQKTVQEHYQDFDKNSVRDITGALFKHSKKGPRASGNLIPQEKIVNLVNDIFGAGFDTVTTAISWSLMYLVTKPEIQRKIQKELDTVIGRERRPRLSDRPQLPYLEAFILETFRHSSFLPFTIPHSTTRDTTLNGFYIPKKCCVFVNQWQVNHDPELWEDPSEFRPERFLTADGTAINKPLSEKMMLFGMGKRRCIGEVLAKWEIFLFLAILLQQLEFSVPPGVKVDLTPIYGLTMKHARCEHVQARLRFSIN
3',5'-cyclic-AMP phosphodiesterase 4B (Homo sapiens), sequence (Q07343 whole entry, looked up): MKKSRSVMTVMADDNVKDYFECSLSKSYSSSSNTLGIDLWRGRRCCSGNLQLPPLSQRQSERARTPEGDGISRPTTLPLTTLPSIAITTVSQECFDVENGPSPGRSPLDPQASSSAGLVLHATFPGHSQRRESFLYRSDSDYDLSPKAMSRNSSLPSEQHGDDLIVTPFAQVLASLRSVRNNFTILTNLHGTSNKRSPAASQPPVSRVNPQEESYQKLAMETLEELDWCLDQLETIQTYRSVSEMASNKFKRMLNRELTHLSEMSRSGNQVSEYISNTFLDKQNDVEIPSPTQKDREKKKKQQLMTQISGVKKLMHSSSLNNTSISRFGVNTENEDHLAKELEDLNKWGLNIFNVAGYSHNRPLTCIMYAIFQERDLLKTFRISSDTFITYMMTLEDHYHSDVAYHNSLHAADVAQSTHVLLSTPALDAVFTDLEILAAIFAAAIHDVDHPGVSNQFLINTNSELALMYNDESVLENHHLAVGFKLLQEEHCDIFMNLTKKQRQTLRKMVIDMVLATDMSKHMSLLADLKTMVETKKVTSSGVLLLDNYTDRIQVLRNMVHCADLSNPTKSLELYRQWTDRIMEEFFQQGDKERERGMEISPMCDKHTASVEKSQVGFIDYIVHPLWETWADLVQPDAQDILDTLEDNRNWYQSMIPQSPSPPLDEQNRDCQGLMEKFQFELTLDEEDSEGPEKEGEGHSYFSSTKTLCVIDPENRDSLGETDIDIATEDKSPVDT

SMILES	Potency [1] [µM]	activity change, negative = inhibition [2] [%]	Potency [3]	activity change, negative = inhibition [4] [%]	activity, negative = inhibition [5] [%]	Potency [6] [µM]	Potency [7] [µM]	Potency [8]	Potency [9]	activity change, negative = inhibition [3]
O=C(O)C[C@H](Cc1ccc2c(c1)OCO2)C(=O)O	> 11.4	2.2	inactive	-29.5	-2.05	> 46	> 9.22	inactive	inactive	–
CC(=O)[C@@H](C)CCO[C@@]1(C)OCC[C@@H]1C	> 11.4	12.4	inactive	6.23	14.8	> 46	> 9.22	inactive	inactive	–
O=C(O)[C@H]([C@H]1NCCS1)N1C(=O)c2ccccc2C1=O	> 11.4	20.1	5.01 µM (active)	8.05	3.15	> 46	> 9.22	inactive	inactive	–
O=C(O)c1ccc(Cc2ccccc2C(=O)O)cc1	> 11.4	-5.89	inactive	5.4	-2.65	> 46	> 9.22	inactive	inactive	–
O=C(CN1C(=O)c2ccccc2C1=O)NC1(C(=O)O)CCCC1	> 11.4	-5.19	–	-0.506	7.15	> 46	> 9.22	inactive	inactive	-2.1% [at 2.29 µM]
Cn1c(=O)c2[nH]c(CCC(=O)O)nc2n(C)c1=O	> 11.4	0.0396	inactive	10.1	-0.184	> 46	> 9.22	inactive	inactive	–
COc1ccc(-c2nc(N)c3ncn([C@H]4O[C@@H](CO)[C@@H](O)[C@@H]4O)c3n2)cc1	> 11.4	-12.4	–	0.656	3.98	> 46	> 9.22	inactive	inactive	-13% [at 2.29 µM]
NCCSS(=O)(=O)CCN	> 11.4	7.23	–	7.63	-25	> 46	> 9.22	inactive	inactive	-17.1% [at 2.29 µM]
Oc1c(CN2CCOCC2)ccc(CN2CCOCC2)c1O	> 11.4	-1.19	–	13	-3.77	> 46	> 9.22	inactive	inactive	-11.9% [at 2.29 µM]
CCON=C1C(C)(C)C(C)(C)C(C)(C)C1(C)C	> 11.4	1.12	inactive	6.28	-3.9	> 46	> 9.22	inactive	inactive	–
NC(N)=N/N=C\c1ccc(O)c(C(=O)O)c1	> 11.4	12.8	–	14.8	-1.78	> 46	> 9.22	inactive	inactive	-11.9% [at 2.29 µM]
c1cc2c(cc1C(N1CCNCC1)N1CCNCC1)OCO2	> 11.4	1.84	–	8.42	-2.48	> 46	> 9.22	inactive	inactive	-3% [at 2.29 µM]
O=C(O)c1cc(=O)[nH]c(SCc2ccccc2)n1	> 11.4	12.1	inactive	-27.5	0.79	> 46	> 9.22	inactive	inactive	–
C/C(=N/NC1=NCCN1)c1cn(C2=NCCN2)nc1C	> 11.4	6.21	–	-15.6	1.37	> 46	> 9.22	inactive	inactive	-13.9% [at 2.29 µM]
CN(CC(=O)O)Cc1c(O)c(Cl)cc(Cl)c1Cl	> 11.4	-1.4	–	11.2	4.84	> 46	> 9.22	inactive	inactive	-1% [at 2.29 µM]
Nc1nc2c(C(=O)NCc3cccs3)nnn2c2cccc(Cl)c12	> 11.4	2.54	1 µM (active)	-1.34	-2.31	> 46	> 9.22	inactive	inactive	–
CCOC(=O)CCCN	> 11.4	-4.22	6.31 µM (active)	2.34	8.34	> 46	> 9.22	inactive	inactive	–
NC(N)=NC(N)=Nc1ccccc1 (tested in a mixture with another compound)	> 11.4	-4.98	3.16 µM (active)	10.5	1.58	> 46	> 9.22	inactive	inactive	–
CSc1ncnc2c1ncn2[C@@H]1O[C@@H](CO)[C@H](O)O[C@@H]1O	> 11.4	-6.79	–	22.2	22.9	> 46	> 9.22	inactive	inactive	-5.2% [at 2.29 µM]
O=C(O)CNC(=O)c1ccccc1O	> 11.4	6.2	5.01 µM (active)	10.4	6.14	> 46	> 9.22	inactive	inactive	–
Nc1ncnc2c1ncn2[C@H]1O[C@@H](C(=O)OCCO)[C@@H](O)[C@H]1O	> 11.4	1.75	inactive	21.4	25.7	> 46	> 9.22	inactive	inactive	–
O=C(O)CCC(=O)Nc1ccc2ccccc2c1	> 11.4	-0.421	0.0631 µM (active)	4.48	8.45	> 46	> 9.22	inactive	inactive	–
O=C(O)[C@@H]1[C@@H]2C[C@@H]3[C@@H](OC(=O)[C@@H]31)[C@H]2Br	> 11.4	4.57	inactive	-26.7	5.86	> 46	> 9.22	inactive	inactive	–
C/C(=N/O)[C@@H]1C[C@H](CC(=O)O)C1(C)C	> 11.4	10.6	inactive	9.94	18.2	> 46	> 9.22	inactive	inactive	–
Cn1c(=O)c2[nH]c([C@@H]3CC(=O)C[C@H](c4nc5c([nH]4)c(=O)n(C)c(=O)n5C)N3)nc2n(C)c1=O	> 11.4	3.07	–	19	6.09	> 46	> 9.22	inactive	inactive	-18.2% [at 2.29 µM]
Nc1nc2c(c(=O)[nH]1)N[C@H](CCNc1ccc(C(=O)O)cc1)CN2	> 11.4	-0.0764	inactive	14.5	-3.77	> 46	> 9.22	inactive	inactive	–
S=c1nc[nH]c2c1ncn2Cc1ccco1	> 11.4	8.99	inactive	-0.242	5.55	> 46	> 9.22	inactive	inactive	–
NCCNCC1CCNCC1	> 11.4	2.94	–	8.35	3.5	> 46	> 9.22	inactive	inactive	-3.6% [at 2.29 µM]
O=C(O)C/C(=C\c1ccccc1)C(=O)O	> 11.4	7.15	inactive	-2.46	10.5	> 46	> 9.22	inactive	inactive	–
Cc1ncc(CN=Cc2ccc(Cl)cc2)c(N)n1	> 11.4	-0.312	5.01 µM (active)	23.1	3.08	> 46	> 9.22	inactive	inactive	–
